The entries come from a sample that favours the strongest signals as a whole.
Columns and labels:
Assay in all cases: glycan array binding signal (z-score within array); higher = stronger binding
Conditions in all cases: glycan notation: IUPAC condensed, linker removed; mutation: R343K
Fuc(a1-2)Gal = target: Fuc(a1-2)Gal
Summary of the method: (§1)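 Arrays were curated from the Consortium for Functional Glycomics database, 3228 in total, and kept only where the protein sequence was available. Binding is expressed as a within-array Z-score. This score was averaged across arrays of the same protein sequence at different concentrations or buffers and across linkers, and negative values can be read as non-binding.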

[1] = target: Fuc(a1-2)Gal(b1-4)GlcNAc(b1-3)Gal(b1-4)GlcNAc(b1-3)Gal(b1-4)GlcNAc
Summary of the method: as §1

[2] = target: Fuc(a1-2)[GalNAc(b1-3)]Gal
Summary of the method: as §1

[3] = target: Fuc(a1-3)[Gal(b1-4)]GlcNAc(b1-2)Man(a1-6)[Gal(b1-4)GlcNAc(b1-2)Man(a1-3)]Man(b1-4)GlcNAc(b1-4)GlcNAc
Summary of the method: as §1

[4] = target: Fuc(a1-3)[Gal(b1-4)]GlcNAc(b1-4)Gal(b1-4)[Fuc(a1-3)]GlcNAc
Summary of the method: as §1

[5] = target: Gal(b1-3)GalNAc(b1-3)Gal(a1-4)Gal(b1-4)Glc
Summary of the method: as §1

[6] = target: Gal(b1-4)GalNAc(a1-3)[Fuc(a1-2)]Gal(b1-4)GlcNAc
Summary of the method: as §1

[7] = target: Gal(b1-4)GlcNAc(a1-6)Gal(b1-4)GlcNAc
Summary of the method: as §1

[8] = target: Gal(b1-4)GlcNAc(b1-6)GalNAc
Summary of the method: as §1

Gal3S(b1-3)GlcNAc = target: Gal3S(b1-3)GlcNAc
Summary of the method: as §1

[9] = target: Gal3S(b1-3)[Fuc(a1-4)]GlcNAc
Summary of the method: as §1

Glc(b1-4)Glc = target: Glc(b1-4)Glc
Summary of the method: as §1

GlcA(b1-6)Gal = target: GlcA(b1-6)Gal
Summary of the method: as §1

[10] = target: GlcNAc(b1-2)Gal(b1-3)GalNAc
Summary of the method: as §1

[11] = target: Man(a1-2)Man(a1-3)[Man(a1-2)Man(a1-6)]Man
Summary of the method: as §1

[12] = target: Man(a1-2)Man(a1-3)[Man(a1-2)Man(a1-6)]Man(a1-6)[Man(a1-2)Man(a1-2)Man(a1-3)]Man
Summary of the method: as §1

[13] = target: Man(a1-2)Man(a1-3)[Man(a1-6)]Man(a1-6)[Man(a1-2)Man(a1-3)]Man(b1-4)GlcNAc(b1-4)GlcNAc
Summary of the method: as §1

[14] = target: Man(a1-3)[Man(a1-6)]Man(a1-6)[Man(a1-2)Man(a1-3)]Man(b1-4)GlcNAc(b1-4)GlcNAc
Summary of the method: as §1

[15] = target: Man(a1-3)[Man(a1-6)]Man(a1-6)[Man(a1-3)]Man
Summary of the method: as §1

[16] = target: Neu5Ac(a2-3)Gal(b1-3)GalNAc(b1-3)Gal(a1-4)Gal(b1-4)Glc
Summary of the method: as §1

[17] = target: Neu5Ac(a2-3)Gal(b1-3)GalNAc6S
Summary of the method: as §1

[18] = target: Neu5Ac(a2-3)Gal(b1-3)GlcNAc
Summary of the method: as §1

[19] = target: Neu5Ac(a2-3)Gal(b1-4)GlcNAc(b1-3)Gal(b1-4)GlcNAc(b1-3)Gal(b1-4)GlcNAc
Summary of the method: as §1

[20] = target: Neu5Ac(a2-6)GalNAc(b1-4)GlcNAc
Summary of the method: as §1

[21] = target: Neu5Ac9Ac(a2-6)Gal(b1-4)GlcNAc
Summary of the method: as §1

[22] = target: Neu5Gc(a2-6)Gal(b1-4)GlcNAc
Summary of the method: as §1

B1: Surfactant Protein D (Human); Neck + Carbohydrate Recognition Domain (NCRD) (Homo sapiens) (protein)
chain: MLLFLLSALVLLTQPLGYLEAEMKTYSHRTMPSACTLVMCSSVESGLPGRDRDGREGPRGEKGDPGLPGAAGQAGMPGQAGPVGPKGDNGSVGEPGPKGDTGPSGPPGPPGVPGPAGREGALGKQGNIGPQGKPGPKGEAGPKGEVGAPGMQGSAGARGLAGPKGERGVPGERGVPGNTGAAGSAGAMGPQGSPGARGPPGLKGDKGIPGDKGAKGESGLPDVASLRQQVEALQGQVQHLQAAFSQYKKVELFPNGQSVGEKIFKTAQFVKPFTEAQLLCTQAGGQLASPRSAAENAALQQLVVAKNEAAFLSMTDSKTEGKFTYPTGESLVYSNWAPGEPNDDGGSEDCVEIFTNGKWNDKACGEKRLVVCEF
For B1, the “glycan array binding signal (z-score)” value (Fuc(a1-2)Gal) was -0.147, the “glycan array binding signal (z-score)” value [1] was -0.143 and the “glycan array binding signal (z-score)” value [2] was -0.145. The “glycan array binding signal (z-score)” value [3] was -0.147, the “glycan array binding signal (z-score)” value [4] was -0.157 and the “glycan array binding signal (z-score)” value [5] was -0.147. For the same binder, the “glycan array binding signal (z-score)” value [6] was -0.145, the “glycan array binding signal (z-score)” value [7] was -0.153 and the “glycan array binding signal (z-score)” value [8] was -0.151. For the same binder, the “glycan array binding signal (z-score)” value (Gal3S(b1-3)GlcNAc) was -0.155, the “glycan array binding signal (z-score)” value [9] was -0.153 and the “glycan array binding signal (z-score)” value (Glc(b1-4)Glc) was -0.153. The “glycan array binding signal (z-score)” value (GlcA(b1-6)Gal) was -0.146, the “glycan array binding signal (z-score)” value [10] was -0.159 and the “glycan array binding signal (z-score)” value [11] was 5.42. The “glycan array binding signal (z-score)” value [12] was 10.9, the “glycan array binding signal (z-score)” value [13] was 5.1 and the “glycan array binding signal (z-score)” value [14] was 7.96. The “glycan array binding signal (z-score)” value [15] was 5.92, the “glycan array binding signal (z-score)” value [16] was -0.155 and the “glycan array binding signal (z-score)” value [17] was -0.156. The “glycan array binding signal (z-score)” value [18] was -0.142, the “glycan array binding signal (z-score)” value [19] was -0.143 and the “glycan array binding signal (z-score)” value [20] was -0.155. For the same binder, the “glycan array binding signal (z-score)” value [21] was -0.15 and the “glycan array binding signal (z-score)” value [22] was -0.155.

Source: the supplement of paper PMC8728848
